KCNQ2 inh: inhibitors of rat KCNQ2 potassium channel. O88943. CHO-K1 KCNQ2, FluxOR thallium flux, 20 min; hits give low values. B-score at 10 µM. actives 1.1% (n = 310,000). AID 2156;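 active = fluorescence ratio B-score at most minus 3 library SDs, with starting brightness B-score within 2 library SDs, cut at about -5.5 in these data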
Target sequence (O88943 whole entry, looked up): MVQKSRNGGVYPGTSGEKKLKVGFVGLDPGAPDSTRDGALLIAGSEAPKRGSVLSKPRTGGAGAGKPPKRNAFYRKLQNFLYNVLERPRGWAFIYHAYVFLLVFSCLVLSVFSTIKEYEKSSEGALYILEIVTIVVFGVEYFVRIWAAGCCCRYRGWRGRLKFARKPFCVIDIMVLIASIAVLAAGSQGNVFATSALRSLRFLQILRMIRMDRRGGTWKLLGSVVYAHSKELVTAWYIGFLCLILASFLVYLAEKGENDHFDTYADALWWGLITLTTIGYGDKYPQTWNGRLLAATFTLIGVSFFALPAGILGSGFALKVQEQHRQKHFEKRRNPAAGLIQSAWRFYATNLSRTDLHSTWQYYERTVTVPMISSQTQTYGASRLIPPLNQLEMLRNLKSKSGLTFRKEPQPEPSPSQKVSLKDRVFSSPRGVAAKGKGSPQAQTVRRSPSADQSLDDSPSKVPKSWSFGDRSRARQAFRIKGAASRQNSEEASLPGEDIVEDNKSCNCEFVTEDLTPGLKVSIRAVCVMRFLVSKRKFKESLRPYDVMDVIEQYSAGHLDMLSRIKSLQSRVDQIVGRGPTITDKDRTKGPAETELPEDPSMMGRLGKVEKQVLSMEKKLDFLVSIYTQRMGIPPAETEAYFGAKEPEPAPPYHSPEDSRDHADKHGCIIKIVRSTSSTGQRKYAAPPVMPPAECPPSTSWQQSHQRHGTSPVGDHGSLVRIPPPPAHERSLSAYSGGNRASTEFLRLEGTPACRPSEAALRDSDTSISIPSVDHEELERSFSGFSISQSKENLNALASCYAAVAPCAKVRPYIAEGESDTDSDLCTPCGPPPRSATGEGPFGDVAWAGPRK
KCNQ2 pot: potentiators of rat KCNQ2 potassium channel; O88943; CHO-K1 KCNQ2, FluxOR thallium flux fluorescence; hits give high values; B-score at 10 µM; actives 0.54% (n = 310,000); AID 2239;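 active = fluorescence ratio B-score at least 3 SD of library B-scores, with initial fluorescence B-score within 3 of them, cut at about 5.3 in these data; same plate scores as AID 2156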;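 also: B-score of peak minus minimum over baseline fluorescence ratio after K+ and Tl+ stimulus; positive B-score means potentiation of KCNQ2 with more thallium influx and brighter signal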
A number is an active result; i = inactive; nt = no result given. Compounds with a hit are over-represented: about 1.6% of the library has one in this group of screens.

SMILES	KCNQ2 inh	KCNQ2 pot
CN1CCN(/N=C/c2c3ccccc3c(Cl)c3ccccc23)CC1	-7.1	i
COc1cc2c(cc1NC(=O)/C=C/c1ccc([N+](=O)[O-])cc1)oc1ccccc12	i	5.61
O=C(/C=C/c1cn(-c2ccccc2)nc1-c1cccc(Cl)c1)N1CCN(c2ccccn2)CC1	-5.7	i
CCCCOC(=O)c1ccc(NC(=S)NC(=O)c2c(Br)c(C)nn2C)cc1	i	9.6
CCn1nc(C(=O)OCC(=O)NC(C)C)c2ccccc2c1=O	i	nt
Cc1nn2c(N3CCN(C(=O)c4ccco4)CC3)cc(C(C)(C)C)nc2c1-c1ccccc1	-6.5	i
CCN(CCCNC(=O)c1nn(C)c2c1CS(=O)(=O)c1ccccc1-2)Cc1ccccc1	i	nt
C=CCn1c(COc2ccccc2)nnc1SC(C)C(=O)N/N=C/c1cc(Cl)ccc1O (stereo not given)	-7.6	i
CC(C)c1nc(SCC(=O)N2CCN(c3ccccc3)CC2)c2c(=O)n(C)c(=O)n(C)c2n1	i	6.2
S=C(Nc1ccccc1Cl)N1CCCCCC1	i	i
O=C1NC(c2ccccc2O)Nc2ccccc21 (stereo not given)	i	nt
CC1SC(c2ccc(F)cc2)N(CCc2ccccc2)C1=O (stereo not given)	i	nt
O=C1C(Cc2ccccc2O)NC(=S)N1c1ccccc1 (stereo not given)	i	i
COc1ccc(-c2nc3ccccc3[nH]2)cc1	i	nt
CC(C)C[C@H](NC(=O)OC(C)(C)C)c1nnc(SCc2cccc(F)c2)o1	-7.47	i
CC1CCCN(C(=O)c2cc(S(=O)(=O)N3CCCCC3)c[nH]2)C1 (stereo not given)	i	nt
COC(=O)C(Nc1ccccc1Cl)(c1cc(C)c(O)c(C)c1)C(F)(F)F (stereo not given)	-8	i
COc1cccc(C2c3[nH]c4ccccc4c3C[C@H]3C(=O)N(C4CC4)CC(=O)N23)c1 (stereo not given in full)	i	nt
Nc1nc(CCl)nc(N(c2ccccc2)c2ccccc2)n1	i	i
O=C(NCc1ccccc1Cl)c1cnccn1	i	i
Cc1ccc(OCc2ccc(C(=O)NN)o2)cc1C	i	nt
CCCC1/C(=N/O)CC(c2ccccc2)NC1c1ccccc1 (stereo not given)	i	nt
O=c1c2cc(-c3ccccc3)sc2ncn1/N=C/c1ccco1	-5.9	i
CCC(=O)c1c(CC)c2n3c1CC[C@H]3CCC2	i	i
N=C1S/C(=C\c2ccco2)C(=O)N1c1nccs1	i	9.12
SMILES	KCNQ2 inh	KCNQ2 pot
NC(N)=NC(=S)Nc1ccc(Cl)cc1	i	i
O=C(NCc1ccccc1)C(c1ccccc1)N(Cc1ccc2c(c1)OCO2)C(=O)Cc1cccs1 (stereo not given)	-7.01	i
CCOc1cc(C(c2c(C)[nH][nH]c2=O)c2c(C)[nH][nH]c2=O)ccc1OC(=O)c1cccc([N+](=O)[O-])c1	i	nt
CC(=O)C1C(=O)CC(C)(O)C(C(C)=O)C1c1ccccc1 (stereo not given)	i	nt
COc1cc(NC(=O)c2cc(C)nc3ccccc23)cc(OC)c1OC	i	nt
Nc1c(-c2ccc(Cl)cc2)cnc2c(-c3ccccc3)cnn12	i	i
Cc1cc(NCCCn2ccnc2)n2nc(C)c(-c3ccccc3)c2n1	i	nt
CC(C)CCN1CC(=O)N2Cc3[nH]c4ccccc4c3C[C@H]2C1=O	-7.2	i
CC#CC(=O)NCC1(N(C)Cc2ccccc2)Cc2ccccc2C1	i	i
COc1ccc(CCNC(=O)C(C(=O)c2ccc(F)cc2)n2ccccc2=O)cc1OC (stereo not given)	i	i
O=[N+]([O-])c1ccc(-[n+]2ccc3ccccc3c2)c([N+](=O)[O-])c1	i	nt
COC(=O)[C@@H](NC(=O)NC1CCCCC1C)C(C)C (stereo not given in full)	i	i
COc1cccc(OCc2cc(C(=O)NC(C)c3cnn(C)c3C)no2)c1 (stereo not given)	i	i
COC(=O)c1ccccc1NC(=O)c1ccc(COc2cc(C)cc(C)c2)o1	-6.38	i
Cc1ccc(N=Nc2ccc(O)cc2)c(Br)c1	-5.7	i
Cc1cccc(C)c1NC(=O)CN(C)C(=O)c1ccccc1C(=O)N(C)Cc1ccccc1	-6.6	i
CCOC(=O)c1ccccc1NC(=O)COC(=O)CCNS(=O)(=O)c1ccccc1	i	i
Cc1noc(C)c1CSc1nc2ccccc2c(=O)n1-c1ccccc1	-7.06	i
CCCCC(O)(c1ccc(CC)cc1)C(CN1CCOCC1)c1ccccc1 (stereo not given)	i	nt
COC(=O)C1=C(C)N(Cc2ccccc2)C(=O)N[C@H]1c1ccccc1	i	nt
Cc1cccc(/C=C/c2onc(C)c2S(=O)(=O)N2CCC(C(=O)N3CCC(C)CC3)CC2)c1	i	nt
COC(=O)C1(C)NC(c2ccccc2C)C2C(=O)N(c3ccccc3)C(=O)C21 (stereo not given)	i	i
O=C(c1cnn2c(C(F)(F)F)cc(-c3ccco3)nc12)N1CCCCCC1	i	i
O=[N+]([O-])c1nn(-c2ccc3c(c2)OCCO3)n(O)c1=NC1CCCCC1	i	i
CN(C(=S)Nc1ccc(F)cc1)C(c1ccccc1)c1ccccc1	i	nt
SMILES	KCNQ2 inh	KCNQ2 pot
COc1ccc(Cl)cc1NC(=O)Nc1ccc(C(=O)N2CCOCC2)cc1	i	i
O=C(O)c1cncc(C#CCC2CCCCC2)c1	i	nt
O=c1[nH]c(-c2ccc(Cl)cc2)cs1	i	nt
Cn1c(C(=O)NCCc2c[nH]c3ccccc23)cc2sccc21	i	nt
CC(C)NC(=S)N/N=C/c1cc(Br)ccc1O	i	i
C=CC[C@@H]1C=C[C@H](O/N=C/c2ccc(C(=O)N3[C@H](c4ccc(C)cc4)[C@@H](C)CC[C@H]3C(=O)OC)cc2)[C@@H](CO)O1	-6.08	i
O=C(NCc1ccccc1)C1CCN(c2nc(-c3ccccc3)nc3c2CCC3)CC1	-5.8	i
CC(C)Cc1cc(C(C)(C)C)ccc1OC(=S)N(C)C	-7.8	i
C=CCN1C(=O)C(Cc2ccccc2)S/C1=N/N=C/c1cccs1 (stereo not given)	i	nt
Cc1cc(C)c(NC(=O)c2ccccc2CCc2ccccc2)c(C)c1	i	nt
CN(C)CC/C=C1/c2ccccc2Sc2c(O)cc(Cl)cc21	i	nt
Cc1cc(Cl)ccc1NC(=O)CN1C(=O)NC2(CCCc3ccccc32)C1=O (stereo not given)	i	nt
CCCc1nc(SCC(=O)NCC2CCCO2)c2c(=O)n(C)c(=O)n(C)c2n1 (stereo not given)	i	i
Cc1cc(C(C)(C)C)cc(C)c1COC(=O)c1cccnc1	i	nt
O=C(Nc1cc(Sc2nc3ccccc3s2)cc([N+](=O)[O-])c1)c1ccccc1F	-6.03	i
O=C(CCc1ccc(CCC(=O)c2cccs2)s1)c1cccs1	-6.77	i
O=C(CCn1nc(-c2ccc(Cl)cc2)ccc1=O)N1CCN(c2ccccc2)CC1	i	nt
CC(C)(C)NC(=O)CN(C(=O)C(=O)Nc1ccc2c(c1)OCCO2)C(C)(C)C	i	nt
Cc1ccc(C)c(OC(=O)c2cccnc2Cl)c1C	i	nt
CCC(COC)NCc1cn(-c2ccc(OC)cc2)nc1-c1cccc(F)c1 (stereo not given)	i	nt
Clc1ccc(OCCSc2ncccn2)c2ccccc12	-5.7	i
COc1ccc2oc(C(=O)OCC(=O)N3CCC(C)CC3)c(C)c2c1	i	i

Source: PubChem BioAssay (Johns Hopkins Ion Channel Center)
